# High-throughput results (PubChem BioAssay)
# Pf apPOL block: Pf-apPOL DNA polymerase inhibition; Recombinant Pf-apPOL, molecular beacon fluorescence, 1.5 h; inhibition, % at 10 µM; 210,000 compounds, 0.25% hits
# mHTT-CaM PPI inh: mHTT-calmodulin interaction abrogation. P42858. AlphaScreen His-mHTT/GST-CaM binding, luminescence. inhibition, % at 15 µM. 190,000 compounds, 3.6% hits. AID 1671202;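 note: 0% = both proteins with DMSO and 100% = one protein alone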
# The depositor's hits bear a star; i = inactive; nt = no result shown. Sampled rows, rich in hits. Any-hit rate of the full collection: about 3.5%. Cut-off read from the data, not from the text of the source: active = inhibition above about 50%; inactive = the rest.
SMILES,Pf apPOL block,mHTT-CaM PPI inh
CCNc1cc(N2CCC(CCC(=O)NCc3ccccc3F)CC2)ncn1,-3.6,2.3
Cn1c2c(c(=O)n(C)c1=O)C(c1ccc([N+](=O)[O-])cc1)C1=C(N2)c2ccccc2C1=O (centres undefined),-4.1,-4.0
Cc1ccc(C2CCCN2C(=O)CC(C)C)cc1 (centres undefined),-0.5,3.5
O=C(CSc1nc(-c2ccccc2)cn1-c1ccccc1F)Nc1ccccc1,5.2,54.0*
CCc1cc(C2CCCN2Cc2ccc(OC)c(Br)c2)on1 (centres undefined),0.8,-3.4
COc1cc2c(cc1NC(=O)c1cccs1)CCCC2,7.0,-11.1
CCC(=O)N(C)CC(=O)N1N=C(c2ccc(F)cc2)CC1c1ccc(F)cc1 (centres undefined),0.0,66.1*
CC(=O)NC(c1ccc(C)cc1)c1cc([N+](=O)[O-])c2cccnc2c1O (centres undefined),-7.3,100.0*
O=C(Nc1nc(NC(=O)c2ccccc2)n(-c2ccccc2)n1)c1ccccc1,-2.8,88.7*
O=C(NCCC1=CCCCC1)c1cncc(Br)c1,1.1,-3.5
O=C1CCC[C@H]2C[C@H](NCCc3ccncc3)CC[C@]23CCCN13,-8.4,77.0*
Cc1nn(C)c(C)c1CCN(C)Cc1ccn(C)c(=O)c1,-4.0,-14.5
Cc1c(CCOC(=O)CC23CC4CC(CC(C4)C2)C3)sc[n+]1CC(=O)c1ccccc1,-3.6,93.8*
COc1cc(C2CC(=O)Nc3n[nH]c(-c4ccccc4)c32)cc(OC)c1OC (centres undefined),-4.9,100.0*
NC(=O)c1ccc(NC(=O)CN2CCN(C3c4ccccc4-c4ccccc43)CC2)cc1,1.5,59.0*
O=C(c1csc(Nc2ccccc2)n1)N1CCN(c2ccccc2F)CC1,-3.0,80.3*
CC(=NNC1=NCCN1)c1ccc(Br)cc1,-28.6,nt
CN(C)CCN(C(=O)CCc1ccccc1)c1nc2c(Cl)cccc2s1,2.2,61.7*
Cc1ccc(NC(=O)C2CCN(c3cc(=O)n(C)c(=O)n3C)CC2)cc1,-5.4,34.8
CC1=C(C(=O)Nc2cccc(C(F)(F)F)c2)C(c2ccncc2)C2=C(CCCC2=O)N1 (centres undefined),-1.0,-1.0
CC1C[N+](C)(CC(O)COc2ccc(C(C)(C)CC(C)(C)C)cc2)CC(C)O1 (centres undefined),-1.8,51.9*
COc1cccc2cc(C(=O)Nc3ccccc3)c(=O)oc12,14.1,5.0
O=C(O)c1ccc2c(c1)C1C=CCC1C(c1ccccc1Br)N2 (centres undefined),-0.6,23.0
CC(C)NC(=O)c1ccc(OCC2CCCN2C(=O)c2ccc(F)c(F)c2)cc1 (centres undefined),-2.0,-2.9
Cc1nc(N(C)Cc2ccccc2)ncc1C(=O)O,40.3,-0.9
SMILES,Pf apPOL block,mHTT-CaM PPI inh
CC(NC(=O)c1cn2c(n1)CCCC2)c1ccc(F)cc1 (centres undefined),-8.0,10.4
Cc1ccc(S(=O)(=O)Nc2cccc(F)c2)cc1,-0.7,-6.9
N=c1c(C(=O)NCc2cccnc2)cc2c(=O)n3ccccc3nc2n1CCN1CCOCC1,-5.2,-2.0
O=C(NC1CCCCCC1)C1CCN(S(=O)(=O)c2ccc(Br)s2)CC1,0.0,-7.0
Cc1cc(NC(=O)CSc2nc3ccsc3c(=O)n2-c2cccc(Cl)c2Cl)n[nH]1,12.0,17.0
COc1cc(NC(=O)N2CC3CCCN3c3ccccc32)cc(OC)c1 (centres undefined),3.9,49.6
Cc1ccccc1NS(=O)(=O)c1cccs1,1.6,0.3
CN(C)c1ccc(C(=O)N2CCCC(c3ccnc(Nc4ccccc4F)n3)C2)cc1 (centres undefined),-3.2,60.2*
Cc1ccc(C)c(CN2C(=O)C3(OCCCO3)c3ccccc32)c1,-6.6,-22.0
Cc1cc2c(=O)n(CC(=O)NCc3ccc(F)cc3)ccc2s1,0.1,-6.0
CCOC(=O)c1cccc(NC(=O)C2CC(=O)N(c3ccc4oc(C)nc4c3)C2)c1 (centres undefined),-4.7,-3.0
COCCN=C1Nc2ccccc2NC12CCCN(C(=O)Nc1cc(F)cc(F)c1)C2 (centres undefined),-1.8,100.1*
O=C(NCCCn1ccnc1)C(=O)Nc1ccc(F)c(Cl)c1,-1.9,69.9*
CCc1cccc2c3c([nH]c12)CCC(NC(=O)CC1C=CCC1)C3 (centres undefined),9.6,56.6*
Fc1ccc(C2CC(c3cc(Br)ccc3F)n3ncnc3N2)cc1 (centres undefined),-7.6,12.0
O=C(O)CNC(=O)CN1C(=O)c2cc(Cl)c(Cl)cc2C1=O,0.8,-6.0
O=C(NCCCN1CCCC1)c1ccc(N2CCNC(c3ccccc3)C2)nc1 (centres undefined),-3.1,55.7*
O=C(NCc1cccc(F)c1)c1cc2n(n1)CCCN(Cc1cccc(F)c1)C2=O,0.0,-2.6
Cc1c(C)n(CC(O)CNc2ccc(Cl)cc2)c2ccccc12 (centres undefined),2.2,100.0*
Clc1cccc(C2CC(c3ccc4ccccc4c3)=NN2c2ccccc2)c1 (centres undefined),nt,-19.9
CCn1cnnc1C1CCN(C(=O)Cc2c[nH]c3ccccc23)CC1,-2.7,5.0
O=[N+]([O-])c1ccc(C2Nc3cc(Cl)cc(Cl)c3C3C=CCC32)cc1 (centres undefined),-4.9,60.0*
Cc1ccc(NC(=O)C2CCN(c3cc(Br)ccc3C)C2=O)cc1C (centres undefined),3.5,73.6*
c1cncc(-c2noc(C3CCCCN3Cc3ccco3)n2)c1 (centres undefined),2.5,4.1
COc1ccc(C2=NN3C(C2)c2cccc(OC)c2OC3(C)C)cc1 (centres undefined),-17.5,51.0*
SMILES,Pf apPOL block,mHTT-CaM PPI inh
CCOc1cc2c(c([N+](=O)[O-])c1)NC(c1cccc([N+](=O)[O-])c1)C1CC=CC21 (centres undefined),2.6,41.0
O=C(Cc1nc(-c2ccccc2)n[nH]1)Nc1ccc(F)c(F)c1,-3.1,-2.0
Cc1ccc([N+](=O)[O-])c2c3c([nH]c12)C(=O)CCC3,83.0*,11.7
CN(C)c1ccc(CN2CCCC2c2nc(-c3cccnc3)no2)cc1 (centres undefined),-2.0,56.3*
COc1ccc2c(c1)OCC/C2=N\OC(=O)c1cc(SC)ccc1Cl,-2.3,i
CC1=NOC(=O)/C1=C/c1ccc(-c2ccccc2[N+](=O)[O-])o1,-2.9,3.0
O=C1C=CC(=O)N1c1ccc(-c2nc3ccccc3o2)cc1,-1.9,53.0*
COc1cccc(CNC(=O)c2cc3c(n2C)CCN(Cc2cccc(OC)c2)C3)c1,-4.3,59.2*
CC(=O)N(C)CC(=O)N1N=C(c2ccc(F)cc2)CC1c1ccccc1 (centres undefined),6.8,21.0
COc1ccccc1C1C(C#N)=C(C(C#N)C#N)NC(O)(C2CC2)C1[n+]1ccc(C)cc1 (centres undefined),-14.2,1.0
CC(CCc1ccccc1)NC(=O)Cn1ccc2ccccc21 (centres undefined),-9.0,-10.1
Cc1cccc(CC(=O)N2CCC(CCOc3ccncc3)CC2)c1,-4.9,-3.9
O=C(/C=C1\Sc2ccccc2N(Cc2ccc(F)cc2)C1=O)N1CCCC1,34.9,19.0
Cc1ccc(NC(=O)CN2CCN(C3c4ccccc4-c4ccccc43)CC2)cc1F,0.2,22.0
O=C1Nc2ccccc2/C1=C\c1c(Cl)cccc1Cl,1.5,49.0
CCc1cc(C(=O)Nc2ccc(C#N)cc2)nc2ccnn12,0.1,-11.3
Cc1cccc(C(=O)N2CCC(c3nc(C(=O)N(C)C)c(C)o3)CC2)c1,-1.5,-9.8
